Data on 38 compounds can be found in PubChem BioAssay (NCATS).

Active and inactive are the calls of the source. Calls follow the shape of the dose curve; as a rule, active = well fitted inhibition curve with a large enough effect; inconclusive = small, poorly fitted or top-dose-only effect; inactive = flat fitted curve, though single readings scatter.

This test concerns Nanoluciferase (engineered Oplophorus gracilirostris luciferase). Description: Primary Nanoluciferase (NLuc) qHTS assay for identification of artifact compounds. (AID 1845222).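 Also: 0% = DMSO and -100% = no enzyme.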 As to conditions: NLuc-conditioned medium, Nano-Glo luminescence, 5 min; series mostly up to 54.1 µM; activity, negative = inhibition: at the top concentration. The method, boiled down: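 Compounds are pinned into diluted (1:55) conditioned medium of NLuc-expressing S16 cells and held 15 min at room temperature protected from light. Nano-Glo substrate follows, and luminescence is read 5 min later.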
For orientation: qHTS replaces the single test concentration by a dilution series.
As for `C=C1C(=O)O[C@@H]2C/C(C)=C\C(=O)/C=C(\C)[C@@H](OC(=O)/C(C)=C\C)[C@H](O)[C@@H]12`, the “activity, negative = inhibition” value was -7.52% (inactive).

For `C/C=C1\[C@H](O[C@@H]2O[C@H](CO)[C@@H](O)[C@H](O)[C@H]2O)OC=C2C(=O)OCCc3ccc(O)c(c3)Oc3ccc(cc3)CCOC(=O)C[C@H]21`, the “activity, negative = inhibition” value was -7.43% [at 25.7 µM] (inactive).

As for `OC1CCC(Nc2ncc3nc(Nc4c(F)cc(F)cc4F)n([C@H]4CCOC4)c3n2)CC1` (stereo partly drawn), the “activity, negative = inhibition” value was -1.15% (inactive).

On to `CC(=O)O[C@H]1C(=O)[C@@]2(C)[C@H]([C@H](OC(=O)c3ccccc3)[C@]3(O)C[C@H](OC(=O)[C@H](O)[C@@H](NC(=O)c4ccccc4)c4ccccc4)C(C)=C1C3(C)C)[C@]1(OC(C)=O)CO[C@@H]1C[C@@H]2O`, for which the activity, negative = inhibition is 4.66% [at 11.6 µM] (inactive).

As to `COc1ccc2c(OC)c3ccoc3nc2c1OC`, the “activity, negative = inhibition” value is -5.78% (inactive).

Consider `CC(c1ncncc1F)C(O)(Cn1cncn1)c1ccc(F)cc1F` (stereo not drawn), for which the “activity, negative = inhibition” value is -4.27% (inactive).

In the case of `Cc1c(C(=O)Nc2ccc(N3CC(C)OC(C)C3)nc2)cccc1-c1ccc(OC(F)(F)F)cc1` (stereo not drawn), the “activity, negative = inhibition” value was 3.89% (inactive).

In the case of `C=CC(C)(C)c1[nH]c2cc3c(cc2c1CC1NC(=O)C2=CCCN2C1=O)C=CC(C)(C)O3` (stereo not drawn), the “activity, negative = inhibition” value was -2.59% [at 25.7 µM] (inactive).

As to `C=C1C(OC(C)=O)CCC2(C)CC3(OC)OC(=O)C(C)=C3CC12` (stereo not drawn), the “activity, negative = inhibition” value is -0.466% (inactive).

With `CC1=C(/C=C/C(C)=C\C=C\C(C)=C/C(=O)O)C(C)(C)CCC1`, the “activity, negative = inhibition” value is -3.33% (inactive).

For `COC(=O)N[C@H](C(=O)N1[C@@H]2CC[C@@H](C2)[C@H]1c1nc2ccc(-c3ccc4c(c3)C(F)(F)c3cc(-c5cnc([C@@H]6CCC7(CC7)N6C(=O)[C@@H](NC(=O)OC)C(C)C)[nH]5)ccc3-4)cc2[nH]1)C(C)C`, the “activity, negative = inhibition” value is 1.08% [at 25.7 µM] (inactive).

Regarding `C=C[C@H]1CN2CC[C@H]1C[C@@H]2C(O)c1ccnc2ccc(OC)cc12` (stereo partly drawn), the “activity, negative = inhibition” value is -1.76% (inactive).

With `Cc1cn(C2C=CC(CO)O2)c(=O)[nH]c1=O` (stereo not drawn), the “activity, negative = inhibition” value is -3.83% (inactive).

For the compound `FC(F)(F)c1cc(-c2ncn(/C=C\c3nnco3)n2)cc(C(F)(F)F)c1`, the “activity, negative = inhibition” value is 1.19% (inactive).

For `CC1(c2nc3c(C(N)=O)cccc3[nH]2)CCCN1` (stereo not drawn), the “activity, negative = inhibition” value is 2.64% (inactive).

On to `Cn1nc(C(C)(C)C)cc1C(=O)NC(Cc1cccc(Cl)c1)C(=O)NCC#N` (stereo not drawn), for which the “activity, negative = inhibition” value was -3.06% (inactive).

As to `COc1nc2sc(C(=O)NC3CC3)c(N)c2c(C)c1Cl`, the “activity, negative = inhibition” value is -0.315% (inactive).

Regarding `CC1(C)CCCC2(C)C(CO)C(CO)=CCC12` (stereo not drawn), the “activity, negative = inhibition” value is -3.02% (inactive).

For the compound `COc1ccc(C2COc3cc(O)ccc3C2)c(O)c1` (stereo not drawn), the “activity, negative = inhibition” value was -7.59% (inactive).

Take `NC(=O)C(CCC(F)(F)F)N(Cc1ccc(-c2ncon2)cc1F)S(=O)(=O)c1ccc(Cl)cc1` (stereo not drawn): the “activity, negative = inhibition” value is -7.93% (inactive).

Regarding `CON(C)C(=O)[C@H](O)[C@H](Cc1ccccc1)NC(=O)c1cc2cc(Cl)ccc2[nH]1`, the “activity, negative = inhibition” value is -2.8% (inactive).

For the compound `Cc1ccc(F)cc1C(=O)Nc1ccc(C(=O)N2Cc3cccn3Cc3ccccc32)c(Cl)c1`, the “activity, negative = inhibition” value is -4.64% (inactive).

On to `COC(=O)CC1CC(c2ccc(O)cc2)=NO1` (stereo not drawn), for which the “activity, negative = inhibition” value is -13.3% (inactive).

As to `CS(=O)(=O)NCC1CCC(Nc2nc3c(s2)CCSc2ccccc2-3)CC1` (stereo not drawn), the “activity, negative = inhibition” value is 3.34% (inactive).

With `O=C(Nc1ccc(Cl)cc1F)c1ccccc1O`, the “activity, negative = inhibition” value is -4.7% (inactive).

Regarding `COc1cc2c3c(cc4ccccc4c3c1O)NC2=O`, the “activity, negative = inhibition” value was -4.9% (inactive).

For the compound `CN=C(N)NCCCCC/C=C(/C)CC(C)C1OC(=O)C(C)C(O)/C=C/C(C)C(O)CC(O)C(C)C(O)CCC(C)C(O)CC2(O)OC(CC(OC(=O)CC(=O)O)CC(O)CC(O)C(C)C(O)/C(C)=C/CCC1C)CC(O)C2O` (stereo not drawn), the activity, negative = inhibition was -0.658% [at 11.6 µM] (inactive).

Consider `CNC(C)C(=O)NC(C(=O)N1CCCC1c1nc(C(=O)c2ccc(F)cc2)cs1)C1CCCCC1` (stereo not drawn), for which the “activity, negative = inhibition” value is 2.19% (inactive).

Turning to `COc1ccc([C@@]2(O)c3c(ccc4c3OC(C)(CCC=C(C)C)C=C4)NC(=O)[C@@H]2OC)cc1` (stereo partly drawn), the “activity, negative = inhibition” value is 0.368% [at 25.7 µM] (inactive).

Consider `Cc1cc(C)c2c(N)c(C(=O)NCc3ccc(Cl)cc3)sc2n1`, for which the “activity, negative = inhibition” value is -0.411% (inactive).

As for `COC(=O)N[C@@H](C)CNc1nccc(-c2cn(C(C)C)nc2-c2cc(Cl)cc(NS(C)(=O)=O)c2F)n1`, the “activity, negative = inhibition” value is -4.34% (inactive).

For the compound `OCC1OC(Oc2cc(O)cc(/C=C/c3ccc(O)cc3)c2)C(O)C(O)C1O` (stereo not drawn), the “activity, negative = inhibition” value is -3.09% (inactive).

As to `CCC(C)/C=C(C)/C=C/c1cc2c(cn1)C(=O)C(C)(OC(C)=O)C(O)=C2Cl` (stereo not drawn), the “activity, negative = inhibition” value was -9.97% (inactive).

As to `C/C=C/C=C/C=C/C(=O)OC1C=C(C=O)C(O)(C(=O)O)C2(C)CCCC(C)(C)C12` (stereo not drawn), the “activity, negative = inhibition” value is -1.87% [at 25.7 µM] (inactive).

Consider `Cn1nnc(-c2ccc(-c3ccc(N4C[C@H](COP(=O)(O)O)OC4=O)cc3F)cn2)n1`, for which the “activity, negative = inhibition” value was -18.4% (inactive).

For `OC/C=C/c1ccc(O[C@@H]2O[C@H](CO)[C@@H](O)[C@H](O)[C@H]2O)cc1`, the “activity, negative = inhibition” value was -11.3% (inactive).

In the case of `COc1cc2oc(-c3ccc(O)cc3O)cc2c(OC)c1CC=C(C)C`, the “activity, negative = inhibition” value was 1.96% (inactive).

With `C=C1CCC2C(C)(C)CCC[C@]2(C)[C@H]1C/C=C(\CO)C(=O)C(=O)O` (stereo partly drawn), the “activity, negative = inhibition” value is -3.95% (inactive).
